# Assay results from the supplement of paper PMC4022240.
# ± gives the standard deviation.
# T1: HaloTag-ATRX ADD domain (163-292)
# T1 chain: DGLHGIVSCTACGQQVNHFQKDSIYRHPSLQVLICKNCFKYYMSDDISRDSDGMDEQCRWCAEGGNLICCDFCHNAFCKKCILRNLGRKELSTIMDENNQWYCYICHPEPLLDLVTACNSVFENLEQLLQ
# B1: Unmod H1 variant A K K K L A A T P K K A K (peptide)
# chain: AKKKLAATPKKAK
# B2: Unmod H1 variant A E K N R A G S S R Q S I (peptide)
# chain: AEKNRAGSSRQSI
# B3: Unmod H1 variant S H Y K V G E N A D S Q I (peptide)
# chain: SHYKVGENADSQI
# B4: Unmod H1 variant K K A K K P K T V K A K P (peptide)
# chain: KKAKKPKTVKAKP
# B5: Unmod H1 variant S D M I V A A I Q A E K N (peptide)
# chain: SDMIVAAIQAEKN
# B6: Unmod H1 variant K A K P V K A S K P K K A (peptide)
# chain: KAKPVKASKPKKA
# B7: Unmod H1 variant T E N S T S A P A A K P K (peptide)
# chain: TENSTSAPAAKPK
# B8: Unmod H1 variant P K K S V A F K K T K K E (peptide)
# chain: PKKSVAFKKTKKE
# B9: Unmod H1 variant K P K A T P V K K A K K K (peptide)
# chain: KPKATPVKKAKKK
# B10: Unmod H1 variant T P K K A S K P K K A A S (peptide)
# chain: TPKKASKPKKAAS
# Target: T1, HaloTag-ATRX ADD domain (163-292)
# Assay: peptide microarray binding signal (635 nm), min-max normalized on array (fraction of array maximum); higher = stronger binding
# Conditions: peptide region: Unmod H1 variant; binder concentration: 50 nM
# Procedure, shortened: (§1)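 For each library, binding signal was taken as the triplicate-spot mean intensity and then min-max scaled. Spots of histone 13-mer peptide–cellulose conjugates on nitrocellulose, printed in triplicate with a Cy3 tracer, were probed for 1 h at 4°C with either biotin-labelled HaloTag reader fusions (10 nM to 1 μM) and streptavidin-Alexa Fluor 647 or rabbit histone antibodies (1:10,000 to 1:2,000) and anti-rabbit Alexa 647. Readout at 635 nm came from an Axon GenePix 4000B.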
row,Binder,peptide microarray binding signal
1,B1,0.01188 ± 3e-05
2,B2,0.0112 ± 0.00071
3,B3,0.00937 ± 0.00014
4,B4,0.0134 ± 0.00092
5,B5,0.0102 ± 0.00022
6,B6,0.01229 ± 0.00011
7,B7,0.0132 ± 0.00019
8,B8,0.0103 ± 0.00015
9,B9,0.0137 ± 0.0012
10,B10,0.0118 ± 0.00065

# Same assay, conditions: peptide region: Unmod H1 variant; binder concentration: 500 nM
row,Binder,peptide microarray binding signal
1,B1,0.0112 ± 0.00064
2,B2,0.0179 ± 0.0034
3,B3,0.00671 ± 0.00048
4,B4,0.00981 ± 0.00033
5,B5,0.00514 ± 0.00038
6,B6,0.00971 ± 0.00061
7,B7,0.0173 ± 0.002
8,B8,0.00867 ± 0.00023
9,B9,0.0124 ± 0.00028
10,B10,0.00967 ± 0.00036

# Target: HaloTag-ING2 PHD (mouse Ing2 200-280)
# Assay: as above
# Conditions: peptide region: Unmod H1 variant; binder concentration: 10 nM
# Procedure, shortened: as §1
row,Binder,peptide microarray binding signal
1,B1,0.00203 ± 2.1e-05
2,B2,0.00495 ± 0.00025
3,B3,0.00197 ± 2.3e-05
4,B4,0.00215 ± 4.5e-05
5,B5,0.00555 ± 0.00034
6,B6,0.00292 ± 7.4e-05
7,B7,0.005132 ± 2.5e-05
8,B8,0.00203 ± 5.4e-05
9,B9,0.00209 ± 5.3e-05
10,B10,0.00167 ± 1.7e-05

# Same assay, conditions: peptide region: Unmod H1 variant; binder concentration: 100 nM
row,Binder,peptide microarray binding signal
1,B1,0.00397 ± 0.00028
2,B2,0.00943 ± 0.0026
3,B3,0.00298 ± 0.00012
4,B4,0.00645 ± 0.00057
5,B5,0.00326 ± 5.1e-05
6,B6,0.00574 ± 0.00036
7,B7,0.00694 ± 0.00038
8,B8,0.00298 ± 7.3e-05
9,B9,0.00319 ± 0.00028
10,B10,0.00489 ± 0.00044

# Target: anti-H3K4me3 antibody ab8580
# Assay: as above
# Conditions: peptide region: Unmod H1 variant; binder concentration: 1:2,000 dilution
# Procedure, shortened: as §1
row,Binder,peptide microarray binding signal
1,B1,0.000415 ± 8.4e-06
2,B2,0.000453 ± 4.1e-05
3,B3,0.000227 ± 4.2e-06
4,B4,0.000642 ± 1.6e-05
5,B5,0.00111 ± 2.4e-05
6,B6,0.00051 ± 8.6e-06
7,B7,0.000906 ± 4.9e-05
8,B8,0.000321 ± 6.7e-06
9,B9,0.000547 ± 2.7e-05
10,B10,0.000698 ± 3.6e-05

# Same assay, conditions: peptide region: Unmod H1 variant; binder concentration: 1:10,000 dilution
row,Binder,peptide microarray binding signal
1,B1,0.000799 ± 2.2e-05
2,B2,0.000913 ± 1.6e-05
3,B3,0.000571
4,B4,0.000628 ± 6.7e-06
5,B5,0.00126 ± 4.3e-05
6,B6,0.000685 ± 7.2e-06
7,B7,0.00188 ± 3.5e-05
8,B8,0.000628 ± 6.7e-06
9,B9,0.00126 ± 2.2e-05
10,B10,0.000571

# Target: anti-H3K9me3 antibody ab8898
# Assay: as above
# Conditions: peptide region: Unmod H1 variant; binder concentration: 1:2,000 dilution
# Procedure, shortened: as §1
row,Binder,peptide microarray binding signal
1,B1,0.000272
2,B2,0.000544 ± 1.5e-05
3,B3,0.000181
4,B4,0.000151 ± 1.6e-06
5,B5,0.000559 ± 2.9e-05
6,B6,0.000196 ± 2.1e-06
7,B7,0.00136 ± 1.7e-05
8,B8,0.000423 ± 4.2e-05
9,B9,0.0008 ± 0.00013
10,B10,0.000181

# Same assay, conditions: peptide region: Unmod H1 variant; binder concentration: 1:10,000 dilution
row,Binder,peptide microarray binding signal
1,B1,0.00098 ± 4.6e-05
2,B2,0.00219 ± 0.00045
3,B3,0.000404 ± 4.4e-06
4,B4,0.000634 ± 1.2e-05
5,B5,0.00104 ± 2.1e-05
6,B6,0.000692 ± 7.3e-06
7,B7,0.0015 ± 2.5e-05
8,B8,0.000519 ± 5.6e-06
9,B9,0.000634 ± 1.2e-05
10,B10,0.000519 ± 5.6e-06
